High-throughput results deposited in PubChem by National Center for Advancing Translational Sciences (NCATS).
This is a sample that favours compounds with a hit; in the whole collection about 11% have one here.
Pf growth 48h: P. falciparum growth inhibition at 48 hours (one generation); P. falciparum luciferase growth in erythrocytes, 48 h; Potency, µM (titrated, usually from 28.7 µM), usual class: inhibitors; 310,000 compounds, 5.9% hits; AID 504832
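Cell-based growth assay: transgenic P. falciparum expressing firefly luciferase, cultured in red cells within RPMI 1640 containing 0.5% w/v Albumax, 24 mM bicarbonate and gentamycin. A drop in luciferase activity indicates inhibition.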
AmpC inh detg: AmpC beta-lactamase inhibition with detergent present | AmpC hydrolysis of nitrocefin, absorbance 480 nm, 0.01% Triton | Potency, µM (series often up to 114 µM), usual class: inhibitors | 370,000 compounds, 0.041% hits | AID 485294; also: nearly all actives have a fitted effect of over 25% in size
Target sequence (P00811 whole entry, looked up): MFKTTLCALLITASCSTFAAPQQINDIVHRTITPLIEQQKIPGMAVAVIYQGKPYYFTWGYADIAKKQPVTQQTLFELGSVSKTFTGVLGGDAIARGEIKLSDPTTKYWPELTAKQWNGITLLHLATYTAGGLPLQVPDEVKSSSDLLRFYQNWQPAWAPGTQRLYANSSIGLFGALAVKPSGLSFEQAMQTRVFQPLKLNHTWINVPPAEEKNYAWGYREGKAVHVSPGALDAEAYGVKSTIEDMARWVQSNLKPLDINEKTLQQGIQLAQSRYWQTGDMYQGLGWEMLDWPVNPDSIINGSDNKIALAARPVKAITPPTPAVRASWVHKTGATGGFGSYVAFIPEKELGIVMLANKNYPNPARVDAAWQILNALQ
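AmpC (5.3 nM in the dispensed reagent) in 20 mM phosphate pH 7.0 with 0.01% (detergent screen) or 0.0001% Triton X-100 was preincubated with compounds for 15 min at room temperature. Nitrocefin was then added from an 800 uM solution, and hydrolysis was followed at 480 nm.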
Pf growth 96h: P. falciparum growth inhibition at 96 hour, primary screen for plastid delayed-death inhibitors | P. falciparum luciferase reporter growth, 96 h | Potency, µM (series often up to 28.7 µM), most hits filed as inhibitors | 320,000 compounds, 6.9% hits
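Two parasite generations (96 h, 37 C, 5% CO2) of compound exposure in infected erythrocytes (0.05% parasitemia, 2% hematocrit). Luciferase-reporter P. falciparum; decreased luminescence indicates inhibited growth, aimed at apicoplast-acting delayed death.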
AMA1 RON2 block: AMA1-RON2 (P. falciparum) interaction inhibition. AlphaScreen AMA1-biotinylated RON2 peptide binding. Potency, µM (doses to about 58.2 µM), hits mostly inhibitors. 360,000 compounds, 0.2% hits. AID 720542; also: nearly all actives have a fitted effect of over 45% in size
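AMA1 (3D7) with his tag at 25 nM final met compounds first, then biotinylated RON2 peptide at 25 nM; detection used donor plus acceptor beads, 10 µg/mL apiece, read by AlphaScreen after 30 min at room temperature.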
HCV inh: blocks hepatitis C virus. AID 651820. 340,000 compounds, 3.4% hits. Potency, µM (highest dose often 41.8 µM), actives largely listed as inhibitors. Huh7.5.1 HCVcc-Cre infection, luciferase reporter, 44 h
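Compounds are dispensed onto cells plated 4 h earlier at 1,000 per well, with HCVcc-Cre virus (about 0.5 moi) added next. Following 44 h of culture, luminescent signal is measured for 15 sec after 15 min with substrate at room temperature.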
AmpC inh no detg: inhibitors of E. coli AmpC beta-lactamase without detergent. AID 485341. Potency, µM (highest dose often 57.1 µM), usual class: inhibitors. P00811. 330,000 compounds, 0.52% hits. AmpC nitrocefin hydrolysis, absorbance 480 nm, 0.0001% Triton; also: nearly all actives have a fitted effect of over 20% in size
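20 mM phosphate pH 7.0 + 0.01% (detergent screen) or 0.0001% Triton X-100; 5.3 nM AmpC reagent; cpd preinc 15 min RT; nitrocefin (800 uM stock) to start; A480 q20 s × 4 min; Activity was normalised to no-enzyme and no-compound control wells.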
Of the large screens only hits and unclear results are named; the others gave an inactive call. Calls follow the shape of the dose curve; as a rule, active = well fitted curve in the direction sought with a large enough effect; inconclusive = small, poorly fitted or top-dose-only effect, or another doubt; inactive = no such curve, though single readings can be large; an effect the other way counts as inactive or inconclusive.

CC(=O)NCC1CCCN(Cc2cn(-c3ccccc3)nc2-c2ccc3c(c2)OCO3)C1 (configuration not stated)	Pf growth 96h 13µM
COc1ccc(C(CC(=O)Nc2nccs2)C(C)C)cc1 (configuration not stated)	Pf growth 48h inconclusive, Pf growth 96h 13µM
CCOc1ccccc1NC(=O)C(=O)NCCc1sc(-c2cccc(F)c2)nc1C	none (no result: Pf growth 48h, Pf growth 96h, AMA1 RON2 block, HCV inh, AmpC inh no detg)
c1ccc2sc(NCC3CCCO3)nc2c1 (configuration not stated)	none
Cc1ccc2c(c1)N(C(=O)N1CCC(C(=O)Nc3cccc(F)c3)CC1)CCO2	none (no result: Pf growth 48h, Pf growth 96h, AMA1 RON2 block, HCV inh, AmpC inh no detg)
O=C(CC(c1ccccc1)c1ccco1)Nc1nccs1 (configuration not stated)	Pf growth 48h 10µM, AmpC inh detg inconclusive, Pf growth 96h 9.3µM
Cc1ccccc1C(=O)Nc1ccc(S(=O)(=O)N2CCC(c3nc4ccccc4s3)CC2)cc1	none (no result: Pf growth 48h, Pf growth 96h, AMA1 RON2 block, HCV inh, AmpC inh no detg)
O=C(Cn1cccc(C(F)(F)F)c1=O)c1ccc(Cl)cc1	Pf growth 48h inconclusive, Pf growth 96h inconclusive
Cc1nnc(SCC(=O)Nc2nccs2)o1	Pf growth 48h inconclusive, Pf growth 96h 13µM
O=C1c2cc(CO)cc(O)c2C(=O)c2c(O[C@@H]3OC(CO)[C@@H](O)[C@@H](O)[C@@H]3O)cccc21 (some centres not stated)	none (no result: Pf growth 48h, AmpC inh detg, Pf growth 96h, AmpC inh no detg)
CC(C)(C)NC(=O)NCc1cccnc1	none
CC1CCCN(C(=O)CSc2c3c(nc4cc(Cl)ccc24)CCCC3)C1 (configuration not stated)	none (no result: Pf growth 48h, Pf growth 96h, AMA1 RON2 block, HCV inh, AmpC inh no detg)
Cc1ccc(C2CC(c3ccc(C)cc3)n3nc(N)nc3N2)cc1 (configuration not stated)	AmpC inh detg inconclusive, AmpC inh no detg 45µM
COc1ccc(F)cc1S(=O)(=O)N1CCN(C(=O)c2ccco2)CC1	Pf growth 96h 10µM
COc1ccc(S(=O)(=O)N2CCC(n3c(C(F)(F)F)nc4cccnc43)CC2)cc1OC	none (no result: Pf growth 48h, Pf growth 96h, AMA1 RON2 block, HCV inh, AmpC inh no detg)
O=C(Nc1ccnn1C1CCN(Cc2cccc(O)c2)CC1)C1CCCC1	AmpC inh detg inconclusive
CCOC(=O)N1CCN(Cc2nc3cc(NC(=O)c4cccs4)ccc3n2CC)CC1	Pf growth 48h 2.9µM, HCV inh inconclusive
CCCCNC(=S)N/N=C/c1cccc(OCC)c1O	Pf growth 48h inconclusive, Pf growth 96h 1.5µM, HCV inh inconclusive
O=C(CCNS(=O)(=O)c1ccc(Cl)cc1)N1CCCCCC1	Pf growth 96h 12µM (no result: HCV inh)
COc1ccc(OC)c(C(=O)/C=C/c2cccnc2)c1	Pf growth 48h inconclusive, Pf growth 96h 7.4µM, HCV inh inconclusive
CCOc1ccc(N2C(=O)C3Sc4[nH]c(=O)sc4C(/C=C/c4ccccc4)C3C2=O)cc1 (configuration not stated)	AmpC inh detg inconclusive
CCc1ccc(C2CC(c3ccc(F)cc3)Nc3nc(N)nn32)cc1 (configuration not stated)	AmpC inh no detg 4.5µM
Cc1cccc(C(=O)NC2(C(F)(F)F)N=C(c3ccccc3)N(C3CCCCC3)C2=O)c1 (configuration not stated)	none (no result: Pf growth 48h, Pf growth 96h, AMA1 RON2 block, HCV inh, AmpC inh no detg)
Cc1ccccc1-n1c(SCc2ccccn2)nc2n[nH]c(C)c2c1=N	Pf growth 48h inconclusive, HCV inh 11µM
CCc1ccc(NC(=O)C2CCN(c3nn4c(=O)cc(C)nc4s3)CC2)cc1	none (no result: Pf growth 48h, Pf growth 96h, AMA1 RON2 block, HCV inh, AmpC inh no detg)
Cc1cc(NS(=O)(=O)c2ccc(NC(=O)COc3ccccc3Br)cc2)no1	none (no result: Pf growth 48h, Pf growth 96h, AMA1 RON2 block, HCV inh, AmpC inh no detg)
Cn1c(=O)c2c(nc(SCCN3CCCCC3)n2Cc2ccc(Cl)cc2)n(C)c1=O	Pf growth 48h inconclusive, HCV inh 35µM (no result: Pf growth 96h)
COc1ccc(/C=C/C(=O)c2cc(Br)ccc2O)cc1OC	Pf growth 96h inconclusive, HCV inh inconclusive
Cc1ccc(Cn2c(CNC(=O)c3ccc(Cl)c([N+](=O)[O-])c3)nc3cccnc32)cc1	none (no result: Pf growth 48h, Pf growth 96h, AMA1 RON2 block, HCV inh, AmpC inh no detg)
CS(=O)(=O)c1ncc(Cl)c(C(=O)N2CCN(c3cccc(Cl)c3)CC2)n1	none (no result: Pf growth 48h, Pf growth 96h, AMA1 RON2 block, HCV inh, AmpC inh no detg)
CCn1c(=O)c(CCC(=O)NCC2CCCO2)c(C)c2c(C)nn(-c3ccccc3)c21 (configuration not stated)	HCV inh 13µM
CN(CC(=O)Nc1ccc(N2CCOCC2)cc1)C(=O)CCc1cc(C(C)(C)C)c(O)c(C(C)(C)C)c1	Pf growth 48h 3.3µM, Pf growth 96h 9.3µM, AMA1 RON2 block inconclusive
